Our source for the AC50 and outcome values is PubChem BioAssay (EPA / NIEHS).

The nature of experiment [1]: BSK_3C_SRB: Viability Assessment in the BioMAP Diversity Plus: 3C Assay (AID 2283023).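 Note: cells read 24 h after compound dosing; fitted both ways against DMSO so a hit may be signal rise or drop.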 As to conditions: primary human endothelial cells (HUVEC). The gist of the method:
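Absorbance at 560 nm of sulforhodamine B-stained (0.1%) total protein served as a cytotoxicity readout in human umbilical vein endothelial cells, 24 h after chemical treatment. Signal was fitted bidirectionally relative to DMSO.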

Read-out in experiment [2]: Matrix Metallopeptidase 1 (MMP1), MMP1 (gene 4312)
As to the kind of experiment: BSK_BE3C_MMP1: BioMAP Diversity Plus: BE3C Assay for Matrix Metallopeptidase 1 (MMP1) Biomarker Activity (AID 2283024). As to conditions: primary human bronchial epithelial cells; actives raise or lower the signal. The gist of the method:
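In this multiplexed primary-cell system, human bronchial epithelium received chemicals for 24 h before an ELISA for MMP1. Values reflect bidirectional fits normalised to the DMSO baseline.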

A short description of experiment [3]: BSK_3C_Vis: BioMAP Diversity Plus: 3C Assay for Morphology Visualization (AID 2283025).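 For AC50: light microscopy image of cell morphology used as background control.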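 Note: fitted both ways so gain or loss versus DMSO counts.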 As to conditions: primary human endothelial cells (HUVEC). The gist of the method:
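Light-microscopy morphology readout, 24 h exposure, human primary umbilical vein endothelium; analysed relative to DMSO with bidirectional fitting.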

The nature of experiment [4]: BSK_4H_SRB: Viability Assessment in the BioMAP Diversity Plus: 4H Assay (AID 2283027).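 For AC50: curves fitted both ways versus DMSO so AC50 may be loss or gain.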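 Note: cells exposed to compound for 24 h before staining.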 As to conditions: primary human endothelial cells (HUVEC). The gist of the method:
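Cytotoxicity readout: sulforhodamine B (0.1%) staining of total protein after 10% TCA fixation, measured at 560 nm in human umbilical vein endothelium at 24 h. DMSO set the baseline; fitting was bidirectional.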

Experiment [5] is described as follows: BSK_BE3C_SRB: Viability Assessment in the BioMAP Diversity Plus: BE3C Assay (AID 2283028).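 For AC50: fitted both ways so AC50 may mark signal gain or loss versus DMSO.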 As to conditions: primary human bronchial epithelial cells. The gist of the method: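 Cells (human bronchial epithelial, primary) are treated with chemicals, and after 24 h the parallel cultures are fixed in 10% TCA. These are then stained with 0.1% SRB and read at 560 nm. Gain or loss of signal is fitted relative to DMSO.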

Read-out in experiment [6]: Thrombomodulin, THBD (gene 7056)
As to the kind of experiment: BSK_3C_Thrombomodulin: BioMAP Diversity Plus: 3C Assay for Thrombomodulin Biomarker Activity (AID 2283029). As to conditions: primary human endothelial cells (HUVEC); actives raise or lower the signal. In outline:
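In a multiplexed primary-cell system, human umbilical vein endothelium received chemical and was assayed 24 h later for thrombomodulin by ELISA. Parallel cultures were SRB-stained (0.1% SRB after 10% TCA fixation, read at 560 nm) to flag cytotoxicity.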

Read-out in experiment [7]: Urokinase-type plasminogen activator receptor (uPAR), PLAUR (gene 5329)
In words: BSK_4H_uPAR: BioMAP Diversity Plus: 4H Assay for Urokinase-type plasminogen activator receptor (uPAR) Biomarker Activity (AID 2283030). As to conditions: primary human endothelial cells (HUVEC); actives raise or lower the signal. The gist of the method:
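Cell-surface uPAR ELISA signal, measured 24 h after dosing human umbilical vein endothelial cells, was analyzed with bidirectional fitting relative to DMSO. Parallel SRB staining of total protein tracked overt cytotoxicity.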

Read-out in experiment [8]: Vascular endothelial growth factor receptor 2 (Homo sapiens) (UniProt P35968)
As to the kind of experiment: BSK_4H_VEGFRII: BioMAP Diversity Plus: 4H Assay for Vascular endothelial growth factor receptor 2 (VEGFR2) Biomarker Activity (AID 2283031).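 For AC50: cell-surface VEGFR2 protein level quantified by ELISA.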 As to conditions: primary human endothelial cells (HUVEC); actives raise or lower the signal. The gist of the method:
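ELISA read-out of VEGFRII in primary human umbilical vein endothelium, taken 24 h after chemical treatment. Responses are expressed relative to DMSO, with bidirectional fitting.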

Read-out in experiment [9]: Human Leukocyte Antigen - DR isotype (HLADR), HLA-DRA (gene 3122)
In words: BSK_BE3C_HLADR: BioMAP Diversity Plus: BE3C Assay for Human Leukocyte Antigen - DR isotype (HLADR) Biomarker Activity (AID 2283032). As to conditions: primary human bronchial epithelial cells; actives raise or lower the signal. In outline:
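BioMAP BE3C format: human bronchial epithelium, 24 h compound treatment, ELISA detection of HLA-DR, with bidirectional analysis relative to DMSO.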

Read-out in experiment [10]: Vascular cell adhesion molecule 1 (VCAM1), VCAM1 (gene 7412)
In words: BSK_4H_VCAM1: BioMAP Diversity Plus: 4H Assay for Vascular cell adhesion molecule 1 (VCAM1) Biomarker Activity (AID 2283033).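 For outcome: cell-surface VCAM-1 protein measured by ELISA.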 As to conditions: primary human endothelial cells (HUVEC); actives raise or lower the signal. The gist of the method:
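In this human endothelial (HUVEC) system, biomarker ELISA was run 24 h after compound addition, and total protein in parallel wells was assessed by SRB at 560 nm; DMSO served as negative control.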

Read-out in experiment [11]: Interferon-gamma inducible Protein 10 (IP10), CXCL10 (gene 3627)
In words: BSK_BE3C_IP10: BioMAP Diversity Plus: BE3C Assay for Interferon-gamma inducible Protein 10 (IP10) Biomarker Activity (AID 2283034). As to conditions: primary human bronchial epithelial cells; actives raise or lower the signal. The gist of the method: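 BE3C cells (human bronchial epithelial, primary); 24 h exposure; ELISA for IP-10; DMSO-referenced bidirectional fit.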

Read-out in experiment [12]: Monokine induced gamma interferon (MIG), CXCL9 (gene 4283)
As to the kind of experiment: BSK_BE3C_MIG: BioMAP Diversity Plus: BE3C Assay for Monokine induced gamma interferon (MIG) Biomarker Activity (AID 2283035).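 For outcome: MIG protein measured by ELISA in BE3C cultures after 24 h of dosing.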 As to conditions: primary human bronchial epithelial cells; actives raise or lower the signal. In outline:
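hu bronchial epithelial 1° cells, 24 h cpd; MIG by ELISA; bidirectional fit, DMSO = baseline.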

Read-out in experiment [13]: Transforming growth factor beta 1 (TGFb1), TGFB1 (gene 7040)
In words: BSK_BE3C_TGFb1: BioMAP Diversity Plus: BE3C Assay for Transforming growth factor beta 1 (TGFb1) Biomarker Activity (AID 2283036;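 for outcome: TGF-b1 protein level measured by ELISA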). As to conditions: primary human bronchial epithelial cells; actives raise or lower the signal. In outline: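 TGF-b1 measured via ELISA, 24 h after chemical dosing of human bronchial epithelial cells (BE3C). Overt cytotoxicity assessed in parallel by SRB (0.1%, TCA-fixed, 560 nm); analysis bidirectional relative to DMSO.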

Read-out in experiment [14]: Plasminogen activator inhibitor-1 (PAI1), SERPINE1 (gene 5054)
In words: BSK_BE3C_PAI1: BioMAP Diversity Plus: BE3C Assay for Plasminogen activator inhibitor-1 (PAI1) Biomarker Activity (AID 2283037). As to conditions: primary human bronchial epithelial cells; actives raise or lower the signal. In outline:
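In this multiplexed primary-cell system, bronchial epithelial cells receive test chemical and are sampled at 24 h. PAI-1 is read by ELISA, with DMSO serving as negative control for bidirectional fitting.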

Read-out in experiment [15]: urokinase plasminogen activator (uPA), PLAU (gene 5328)
In words: BSK_BE3C_uPA: BioMAP Diversity Plus: BE3C Assay for urokinase plasminogen activator (uPA) Biomarker Activity (AID 2283038).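 Note: uPA protein level quantified by ELISA in cell cultures; uPA read one day after compound addition.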 As to conditions: primary human bronchial epithelial cells; actives raise or lower the signal. In outline: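 Bronchial epithelial cells (human, primary); chemical 24 h; uPA by ELISA; bidirectional fit vs DMSO. SRB (0.1%, after 10% TCA fixation, 560 nm) in parallel cultures for cytotoxicity.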

Read-out in experiment [16]: Urokinase-type plasminogen activator receptor (uPAR), PLAUR (gene 5329)
In words: BSK_BE3C_uPAR: BioMAP Diversity Plus: BE3C Assay for Urokinase-type plasminogen activator receptor (uPAR) Biomarker Activity (AID 2283039).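 For outcome: cells exposed to compound for one day before measurement.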 As to conditions: primary human bronchial epithelial cells; actives raise or lower the signal. The gist of the method: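 Chemically treated human bronchial epithelial cells (lung primary) are assayed for uPAR by ELISA after 24 h, with data fitted in both directions using DMSO as negative control.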

Read-out in experiment [17]: Interleukin-6 (IL6), IL6 (gene 3569)
In words: BSK_CASM3C_IL6: BioMAP Diversity Plus: CASM3C Assay for Interleukin-6 (IL6) Biomarker Activity for (AID 2283040). As to conditions: primary human coronary artery smooth muscle cells; actives raise or lower the signal.

Read-out in experiment [18]: Tissue plasminogen activator (tPA), PLAT (gene 5327)
In words: BSK_BE3C_tPA: BioMAP Diversity Plus: BE3C Assay for Tissue plasminogen activator (tPA) Biomarker Activity (AID 2283041).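 For outcome: tPA level quantified by ELISA one day after compound addition.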 As to conditions: primary human bronchial epithelial cells; actives raise or lower the signal. In outline:
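Using human lung primary bronchial epithelial cells, tPA was measured by ELISA 24 h after dosing; data fitted relative to DMSO.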

Read-out in experiment [19]: Pselectin, SELP (gene 6403)
As to the kind of experiment: BSK_4H_Pselectin: BioMAP Diversity Plus: 4H Assay for Pselectin Biomarker Activity (AID 2283026). As to conditions: primary human endothelial cells (HUVEC); actives raise or lower the signal. In outline: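 Bidirectional fits against DMSO gave the endpoint. Cells: primary human umbilical vein endothelium, chemical-treated for 24 h before ELISA detection of P-selectin.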

Where “and” joins values, the source holds several entries; their conditions need not be identical. Equal values may be shown once. Some structures have more than one record in an assay (separate samples or runs), and their calls can disagree. Calls of active or inactive are those of the source. Rule for the calls: active = hit-call score of the fitted dose curve at least 0.9, where 1 is the maximum; inactive = score below 0.9.

For orientation: AC50 means the concentration giving half of the maximal activity seen. `Cn1cnc([N+](=O)[O-])c1Sc1ncnc2nc[nH]c12`: the AC50 in experiment [1] is 19.9 µM (active) and 12.6 µM (active) and 14 µM (active); in [6], 3.36 µM (active); in [10], 8.19 µM (active) and 9.52 µM (active); in experiment [18], 6.7 µM (active). The result in experiment [2], in experiment [3], in [4], in experiment [5], in experiment [6] and in experiment [7] was inactive. For the same compound, the result in [8], in experiment [9], in [10], in [11], in experiment [12] and in experiment [13] was inactive. The outcome in experiment [14], in experiment [15], in [16], in [17] and in [18] was inactive.

`O=C(O)c1cc(N=Nc2ccc(S(=O)(=O)Nc3ccccn3)cc2)ccc1O`: the result in experiment [1], in experiment [2], in experiment [3], in experiment [19], in experiment [4] and in [5] was inactive. Moreover, the result in [6], in experiment [7], in [8], in experiment [9], in experiment [10] and in [11] was inactive. Also, the outcome in [12], in [13], in experiment [14], in experiment [15], in experiment [16] and in experiment [17] was inactive. In addition, the result in experiment [18] was inactive.

In the case of `CCCCC(CC)COC(=O)c1ccc(C(=O)OCC(CC)CCCC)cc1` (centres undefined), the outcome in experiment [1], in experiment [3], in [19], in experiment [5], in experiment [6] and in experiment [7] was inactive. Also, the outcome in [8], in experiment [9], in experiment [10], in [11], in experiment [12] and in experiment [13] was inactive. The result in experiment [14], in experiment [15], in [16], in experiment [17] and in experiment [18] was inactive.

`CCC(C)(C)C(=O)O[C@H]1C[C@@H](C)C=C2C=C[C@H](C)[C@H](CC[C@@H]3C[C@@H](O)CC(=O)O3)[C@H]21`: the AC50 was 3.97 µM (active) in experiment [1]; 31.9 µM (active) in experiment [2]; 20 µM (active) in [3]; 10.1 µM (active) in experiment [4]; 36.1 µM (active) in experiment [5]; 0.526 µM (active) in [6]. In addition, the AC50 in experiment [7] is 20 µM (active); in [8], 26.9 µM (active); in experiment [9], 30.8 µM (active); in experiment [10] it was 29.9 µM (active); in experiment [11] it was 34.1 µM (active); in experiment [12], 36.7 µM (active). Moreover, the concentration at half-maximal activity (AC50) was 27.1 µM (active) in experiment [13], 31.9 µM (active) in [14], 32.5 µM (active) in experiment [16] and 5.4 µM (active) in experiment [18]. Besides, the outcome in experiment [17] was inactive.

In the case of `Cn1c(=O)c2c(ncn2C)n(C)c1=O`, the outcome in experiment [1], in [2], in experiment [3], in [5], in experiment [6] and in experiment [7] was inactive. Also, the result in experiment [8], in [9], in experiment [10], in [11], in experiment [12] and in experiment [13] was inactive. Besides, the result in experiment [14], in experiment [15], in experiment [16], in [17] and in experiment [18] was inactive.

For the compound `CC1=CC(=O)CC(C)(C)C1`, the outcome in experiment [1], in experiment [2], in experiment [3], in experiment [4], in [5] and in [6] was inactive. The outcome in experiment [7], in experiment [8], in [9], in experiment [10], in experiment [11] and in [12] was inactive. Further, the result in experiment [13], in experiment [14], in experiment [15], in experiment [16], in experiment [17] and in experiment [18] was inactive.
